# Shown are actives, neighbours in structure and some others; about 2.7% of the full set was active somewhere.
# LDHA block: LDHA (human) enzyme inhibition; P00338; purified LDHA, NADH/diaphorase-resazurin fluorescence; active compounds read low; activity change, % (values are at about 110 or 230 µM); hit rate 0.15% among 480,000; AID 1347041; in the data active = activity change below about -30%; inconclusive = mostly about -25% to -30%;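 also: plate controls were DMSO wells for no effect and wells without enzyme for full effect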
#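 Resorufin fluorescence (ex540/em590), read at 0 and 20 min after diaphorase/resazurin addition, reports the NADH left after a 5 min room-temperature reaction of 2 nM human LDH5 with 0.06 mM NADH and 0.2 mM pyruvate.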
# A549 viability: counter-screen for Nrf2 inhibitors: cytotoxicity in A549 cells. A549 ARE-Fluc cells, CellTiter-Fluor viability, 18-24 h. hit rate 0.16% among 390,000. Potency, µM (series often up to 46 µM), for the others: at the top dose activity change, negative = cytotoxicity, most hits filed as inhibitors; also: potency is read from the fitted curve at half-maximal effect; % is scaled to controls: 0 for no effect and ±100 for the full control effect
#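 A549 ARE_Fluc cells in 5% FBS OPTI-MEM were exposed to compounds in concentration-response for 18-24 h at 37 deg C. Viability was read by CellTiter-Fluor fluorescence (Ex 405/Em 525) after 30 min, before the luciferase read.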
# ALOX12 inh: blocks human arachidonate 12S-lipoxygenase; P18054; purified 12hLO, xylenol orange hydroperoxide absorbance; Potency, µM (series often up to 108 µM), inactives show top-dose activity change, negative = inhibition, most hits filed as inhibitors; hit rate 1.1% among 580,000; AID 1671190; also: potency is read from the fitted curve at half-maximal effect; % is scaled to controls: 0 for no effect and ±100 for the full control effect
# Target sequence (P18054 whole entry, looked up): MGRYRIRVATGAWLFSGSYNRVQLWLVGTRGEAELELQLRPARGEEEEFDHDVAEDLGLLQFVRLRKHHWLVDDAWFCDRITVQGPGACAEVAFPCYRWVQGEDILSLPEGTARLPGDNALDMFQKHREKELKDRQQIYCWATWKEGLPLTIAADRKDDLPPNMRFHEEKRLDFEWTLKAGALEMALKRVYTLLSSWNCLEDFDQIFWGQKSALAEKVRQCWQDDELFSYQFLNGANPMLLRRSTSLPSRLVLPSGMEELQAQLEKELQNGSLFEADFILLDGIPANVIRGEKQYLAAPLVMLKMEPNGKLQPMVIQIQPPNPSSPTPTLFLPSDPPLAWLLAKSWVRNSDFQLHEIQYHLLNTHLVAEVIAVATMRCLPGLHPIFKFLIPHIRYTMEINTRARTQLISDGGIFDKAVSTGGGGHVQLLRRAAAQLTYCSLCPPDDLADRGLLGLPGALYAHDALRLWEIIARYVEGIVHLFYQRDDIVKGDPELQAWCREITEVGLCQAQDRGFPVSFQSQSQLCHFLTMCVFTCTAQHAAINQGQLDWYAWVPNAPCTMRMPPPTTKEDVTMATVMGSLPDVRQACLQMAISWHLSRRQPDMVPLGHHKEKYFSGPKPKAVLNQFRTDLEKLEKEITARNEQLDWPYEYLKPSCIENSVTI
#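 Purified human 12hLO at 150 nM in 25 mM Hepes, 0.01% Triton X-100, pH 7.0, preincubated 15 min at room temperature with compound. Reaction started with 40 uM arachidonic acid, 30 min at room temperature. Hydroperoxide measured by Fe-xylenol orange, 573/405 nm absorbance ratio.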
# Nrf2 inh: inhibitors of Nrf2 signaling; A549 ARE-Fluc reporter, luciferase luminescence, 18-24 h; Potency, µM (series often up to 46 µM), for inactives: at the highest dose activity change, negative = inhibition, usual class: inhibitors; hit rate 2.1% among 360,000; AID 504444; also: potency is read from the fitted curve at half-maximal effect; % is scaled to controls: 0 for no effect and ±100 for the full control effect; nearly all actives have a fitted effect of over 60% in size
#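 Two sequential reads on A549 ARE_Fluc cells exposed to compound for 18-24 h: a CellTiter-Fluor fluorescence read for viability, then a luciferase luminescence read for Nrf2/ARE activity.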
# Nrf2 ARE act: activates Nrf2 signaling. AREc32 ARE-luciferase reporter (MCF7-derived line), luminescence, 24 h. AID 624171. Potency, µM (highest dose often 46.1 µM), for the others: at the highest dose activation, most hits filed as activators. hit rate 0.31% among 410,000; also: potency is read from the fitted curve at half-maximal effect; % of control where 0% means no effect; nearly all actives have a fitted effect of over 65% in size
#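 Reporter line AREc32 (ARE-Fluc), seeded overnight in OPTI-MEM with 5% FBS; compound pin-transferred, 24 hr at 37 deg C, 5% CO2; luminescent read-out.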
# ERG-DNA inh: inhibitors of human ERG Ets domain-DNA interaction. P11308. fluorescence polarization, His-ERG Ets domain / labelled DNA. Potency, µM (doses to about 76.9 µM), for inactives: at the highest dose FP activity, negative = inhibition, actives largely listed as inhibitors. hit rate 0.028% among 370,000; active = well fitted inhibition curve with a large enough effect in the polarisation, with a control signal flat; inconclusive = small, poorly fitted or top-dose-only effect, or effect the other way, or a change in a side signal; inactive = no such curve, though single readings can be large or run the other way; the % refers to the polarisation;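 also: polarization taken with two DNA probes labelled with fluorescein and Texas red; potency is read from the fitted curve at half-maximal effect; % of control where 0% means no effect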
#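 His-tagged ERG Ets domain (1 uM in the protein solution; 300mM KCl, 50mM Tris-HCl, 1mM EDTA, 1mM DTT, pH 7.5) received compound, then a probe mix of 5 nM fluorescein-DNA and 100nM Texas-615-DNA. Fluorescence polarization was read for both dyes.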
# Active calls of the source: *; ? = inconclusive; · = not tested or not shown; [ ] = remark or other dose. Unless noted, calls follow the shape of the dose curve; as a rule, active = well fitted curve in the direction sought with a large enough effect; inconclusive = small, poorly fitted or top-dose-only effect, or another doubt; inactive = no such curve, though single readings can be large; an effect the other way counts as inactive or inconclusive.
SMILES,LDHA block,A549 viability,ALOX12 inh,Nrf2 inh,Nrf2 ARE act,ERG-DNA inh
COC(=O)c1ccc(COC(=O)c2cc3c(s2)CCC3)o1,0.6,·,8.91µM*,·,·,·
O=S(=O)(NCc1ccccc1)c1ccc(S(=O)(=O)NCC2CCCO2)cc1 (stereo not drawn),-5.6,8.6%,0.0%,1.6%,7.7%,1.6%
CNc1oc(C2CCCC2)nc1C#N,-2.1,·,·,·,·,·
CCOC(=O)C1=C(COC(=O)c2ccc3ccccc3c2O)NC(=O)NC1C (stereo not drawn),-3.0,-0.9%,39.8µM*,-9.7%,5.7%,11.3%
Cc1ccc(NS(=O)(=O)c2ccc(OCC(=O)Nc3cccc([N+](=O)[O-])c3)c(C)c2)cc1,-8.6,?,-1.1%,20.6µM*,3.3%,-2.6%
O=C(COc1ccc(F)cc1)Nc1ccc(-c2nnc3n2CCCC3)cc1,·,·,31.6µM*,·,·,·
Oc1ccc(-c2nc3cc(C(F)(F)F)ccc3s2)cc1,3.4,·,?,·,·,·
COc1ccc(CCNC(=O)CN(c2cc(Cl)ccc2C)S(=O)(=O)c2ccccc2)cc1,-0.9,·,17.0%,·,·,·
CCOC(=O)c1c(C)c(C(=O)Nc2ccc(F)c(Cl)c2)c(C)n1C,?,·,-17.1%,·,·,·
CC(Oc1ccc(Cl)cc1Cl)c1nc(-c2ccc(NC(=O)c3ccncc3)cc2)no1 (stereo not drawn),0.2,-1.0%,?,10.3µM*,0.3%,3.8%
COc1cccc(SCC(=O)c2ccc3c(c2)NC(=O)CO3)c1,9.3,·,?,·,·,·
COc1ccc(NC(=S)Nc2ccc3nsnc3c2)cc1,31.2,6.3%,7.94µM*,14.4%,2.9%,3.0%
CCc1ccc(-c2cn(C3CCCCC3)c(=S)[nH]2)cc1,-18.1,-11.0%,20µM*,?,2.0%,-3.6%
Cc1ccc(C)c(S(=O)(=O)N2[C@@H]3CC[C@H]2CC(NC(=O)c2ccc(F)cc2)C3)c1 (stereo partly drawn),·,·,10.2%,·,·,·
CC(=O)c1csc(-c2cccc(-c3nc4ccc(Cl)cn4c3NC3CCCCC3)c2)c1,-4.0,-0.9%,?,0.6%,3.6%,1.0%
Cc1cccc2nc(-c3ccccn3)c(Nc3ccccc3)n12,0.3,-25.9%,-2.6%,10.3µM*,3.7%,-1.2%
O=[N+]([O-])c1ccc(N/N=C/c2c[nH]c3ccccc23)c(S(=O)(=O)Nc2ccc(Cl)cc2)c1,7.9,20.6µM*,?,14.6µM*,0.0%,-3.9%
N=C1/C(=C\c2ccc(-c3cccc(Cl)c3)o2)C(=O)N=C2SC=C(c3ccccc3)N12,-5.7,-11.4%,35.5µM*,?,3.7%,-17.3%
Cc1nc2scc(C)n2c(=O)c1S(=O)(=O)Nc1ccc(F)cc1,-2.3,1.2%,-19.2%,?,-0.1%,3.2%
O=C(OCc1ccccc1)N1CCOCC12CCN(Cc1ccc(O)cc1)CC2,·,·,-1.4%[176 µM],·,·,·
Cc1ccc(NC(=O)c2cccc(S(=O)(=O)N3CCN(c4ccc(F)cc4)CC3)c2)nc1,-2.8,-4.8%,0.0%,23.1µM*,4.2%,16.3%
CN(CC(=O)Nc1ccccc1Cl)C(=O)c1cccc(S(=O)(=O)N2CCN(c3ccc(F)cc3)CC2)c1,-3.3,-14.7%,0.0%,5.17µM*,0.0%,13.9%
Cc1ccc(C(=O)Nc2sccc2C#N)s1,16.2,·,50.1µM*,·,·,·
CCOC(=O)NC1(Nc2cccc(Cl)c2)Oc2ccccc2O1,29.7,-8.4%,44.7µM*,?,?,6.0%
CC(C)(C)c1ccc(-c2cc3ccccn3c2)cc1,-21.9,·,22.4µM*,·,·,·
SMILES,LDHA block,A549 viability,ALOX12 inh,Nrf2 inh,Nrf2 ARE act,ERG-DNA inh
COc1ccc(Cl)cc1NC(=O)CSc1nc2c(c(=O)n1C)SCC2,-2.8,·,-63.8%,·,·,·
CCc1ccc(CNC(=O)c2cc3cn(C4CCCC4)cc3s2)cc1,·,·,4.47µM*,·,·,·
CCOC(=O)c1cnc(-c2ccccc2)nc1Oc1ccc(OC)cc1,0.7,1.9%,-8.3%,4.0%,0.1%,-0.6%
O=C(NN1CCOCC1)c1ccn(COc2c(Cl)cccc2Cl)n1,-4.4,·,3.0%,·,·,·
Cc1ccc(NCCC(=O)c2cccs2)cc1Cl,-1.7,2.5%,0.0%,26.5%,?,0.3%
O=C(NCc1cccs1)c1ccc(Cn2c(SCc3ccccc3)nc3cccnc32)cc1,-3.5,?,-13.7%,25.9µM*,-0.3%,0.0%
CCc1ccccc1NC(=O)Cn1cnc2c1c(=O)n(C)c(=O)n2C,2.0,·,?,·,·,·
CCCN(CCC)CC(O)CN(c1ccccc1)S(=O)(=O)c1ccc(C)cc1 (stereo not drawn),-14.0,13.6%,-5.9%,-4.9%,-0.8%,-3.5%
Cc1ccccc1C(=O)NC(=S)NCCc1ccccc1,-2.2,14.3%,28.2µM*,?,2.5%[9.22 µM],-0.9%
Fc1ccc(NC(=S)N2CCOCC2)c(F)c1,-15.2,-0.5%,0.4%,0.6%,-0.8%,-3.2%
CCOc1ccccc1NC(=O)CCc1ccc(-c2ccc(C)c(C)c2)o1,8.7,·,-62.8%,·,·,·
O=C(NC(=S)Nc1ccc(Oc2ccccc2)cc1)c1ccc(Cl)cc1,-14.2,-20.3%,?,25.9µM*,0.6%,·
CCOc1ccc(NC(=O)COc2ncnc3ccc(Br)cc23)cc1,-2.0,·,-27.7%,·,·,·
CS(=O)(=O)/C(=C\c1cccc(Cl)c1)C(=O)c1ccccc1,1.2,·,?,·,·,·
O=C(N/N=C/c1ccc([N+](=O)[O-])o1)c1cc2c(ccc3ccccc32)o1,-3.9,-11.0%,-26.5%,?,3.5%,10.5%
CC(=O)Nc1ccc(C(=O)N(CCc2ccccc2)Cc2ccccc2)s1,-1.6,·,?,·,·,·
Nc1ccc2oc(-c3ccccc3)cc2c1,9.9,·,?,·,·,·
COc1ccccc1CNCC(c1ccccc1)c1ccccc1,·,·,2.51µM*,·,·,·
N#CC1=C(N)Oc2c(ccc3ccccc23)C1c1cccs1 (stereo not drawn),13.5,?,·,?,2.82µM*,3.8%
Cc1ccc(Nc2c(-c3ccc(C)o3)nc3cccc(C)n23)cc1,8.1,0.7%,44.7µM*,-2.7%,0.7%,3.8%
Cc1ccc2nc(-c3ccccc3)cn2c1,1.4,-1.3%,?,6.51µM*,-2.3%,-7.9%
CCC(=O)Nc1ccc(S(=O)(=O)N2CCc3ccccc32)cc1,-13.2,?,?,1.6%,-0.9%,-8.3%
